Measured values from PubChem BioAssay (NCI).
Compounds without any hit were thinned out: in the full panel of roughly 83,000, 20% have a hit.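 The test compound was applied at a single concentration to cells in 96-well plates for 48 hours, and percent growth was recorded.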 Calls of active or inactive are those of the source. The calls were made as follows: active = growth percent below 10; inactive = the rest.

Key:
Test in all cases: NCI-60 one-dose screen, 48 h (100 = growth as untreated, 0 = no growth, -100 = all killed)
Conditions in all cases: 10 µM unless noted
[1] = test system: DU-145 prostate
[2] = test system: K-562 leukemia
[3] = test system: MALME-3M melanoma
[4] = test system: MDA-MB-231 breast
[5] = test system: RXF 393 renal
[6] = test system: SF-268 CNS
[7] = test system: SF-295 CNS
[8] = test system: SF-539 CNS
[9] = test system: UACC-257 melanoma
[10] = test system: M14 melanoma
[11] = test system: HCT-15 colon
[12] = test system: HT29 colon
[13] = test system: SNB-75 CNS
[14] = test system: SNB-19 CNS
[15] = test system: U251 CNS
[16] = test system: PC-3 prostate
[17] = test system: SK-MEL-5 melanoma
[18] = test system: UACC-62 melanoma
[19] = test system: LOX IMVI melanoma
[20] = test system: SK-MEL-28 melanoma

Measured: growth

NS(=O)(=O)c1ccc(C2C3=C(CCCC3=O)OC3=C2C(=O)c2ccccc2C3=O)cc1 (stereo not given)
active: [1] -99.1% | [2] -43.3% | [3] -97.4% | [4] 5% | [5] -90% | [6] -42.6% | [7] -80.3% | [8] -88.5% | [9] -90.3% | [10] -95% | [11] 2.23% | [12] -29.3% | [13] -99.5% | [14] -1.37% | [15] -86.7% | [16] -1.42% | [17] -95.3% | [18] -59.7% | [19] -72.7% | [20] -57.5%

O=C1NC(c2ccc(F)cc2)N=C2C(c3ccccc3)=NOC12 (stereo not given)
inactive: [1] 110% | [2] 105% | [3] 112% | [4] 115% | [5] 105% | [6] 107% | [7] 108% | [8] 105% | [9] 96.7% | [10] 110% | [11] 103% | [12] 98.7% | [13] 101% | [14] 103% | [15] 101% | [16] 104% | [17] 105% | [18] 102% | [19] 108% | [20] 115%

COc1cccc2c1-c1ccccc1C2=O
inactive: [1] 17.7% | [3] 59.7% | [4] 29.6% | [6] 48.2% | [9] 51.5% | [11] 33.3% | [12] 17.5% | [13] 18.1% | [14] 29% | [15] 17.8% | [16] 28.1% | [18] 33.3% | [19] 40.3% | [20] 47.9%
active: [2] 8.78% | [5] -2.91% | [7] 9.85% | [8] -3.06% | [10] -1.41% | [17] 9.97%

CCOCc1cc(C(C)(C)C)ccc1O
inactive: [1] 110% | [2] 101% | [3] 104% | [4] 105% | [5] 109% | [6] 105% | [7] 105% | [8] 103% | [9] 89.3% | [10] 104% | [11] 104% | [12] 94.6% | [13] 87.4% | [14] 98.3% | [15] 94% | [16] 93.7% | [17] 99.5% | [18] 94.4% | [19] 96.5% | [20] 106%

NS(=O)(=O)c1ccc(-n2nc(-c3ccccc3)ccc2=O)cc1
inactive: [1] 109% | [2] 89.3% | [3] 82.5% | [4] 108% | [5] 125% | [6] 106% | [7] 260% | [8] 95.3% | [9] 111% | [10] 118% | [11] 108% | [12] 112% | [13] 114% | [14] 101% | [15] 99.2% | [16] 96.2% | [17] 109% | [18] 89.6% | [19] 104% | [20] 104%

COc1ccccc1Nc1nnc(-c2ccc(Cl)cc2)o1
inactive: [1] 72.3% | [2] 11.7% | [3] 46.3% | [4] 63.5% | [5] 74.6% | [6] 60.5% | [7] 40.3% | [8] 57.1% | [9] 65.8% | [10] 21.7% | [11] 33.1% | [12] 16.1% | [13] 55.1% | [14] 46.4% | [15] 34.4% | [16] 56.7% | [17] 37.6% | [18] 51.8% | [19] 51.7% | [20] 64%

C=C1C(=O)O[C@H]2[C@H]1CC/C(COC(=O)CCCCCCC(=O)OC/C1=C/CC[C@@]3(C)O[C@H]3[C@H]3OC(=O)C(=C)[C@@H]3CC1)=C\CC[C@@]1(C)O[C@@H]21
active: [2] 2.63% | [3] -2.86% | [4] -1.66% | [5] -72.8% | [11] 0.887% | [12] 3.75% | [19] -10.8%
inactive: [1] 40.4% | [6] 54.2% | [7] 94.9% | [8] 21.1% | [9] 70.7% | [10] 30.6% | [13] 63.1% | [14] 65.9% | [15] 44.1% | [16] 36.1% | [17] 36.5% | [18] 42.3% | [20] 48.8%

Cc1nnc(/N=C2\NC(=O)/C(=C/c3ccc(N(C)C)cc3)S2)s1
inactive: [1] 84% | [2] 49.7% | [3] 56.9% | [4] 103% | [5] 76.9% | [6] 73% | [7] 47.9% | [8] 83.7% | [9] 83.3% | [10] 51.1% | [11] 47.7% | [12] 106% | [13] 67.5% | [14] 80.1% | [15] 72.1% | [16] 57.8% | [17] 42.7% | [18] 74.9% | [19] 64.6% | [20] 69.2%

C=C1C(=O)O[C@H]2[C@H]1CC/C(COC(=O)c1cc3ccccc3o1)=C\CC[C@@]1(C)O[C@@H]21
active: [1] -24.2% | [2] -2.5% | [3] -70.3% | [4] -38.8% | [5] -83.4% | [6] 4.87% | [8] -40.7% | [10] -53.9% | [11] -68.6% | [12] -49.6% | [16] -8.8% | [17] 7.03% | [18] -37.7% | [19] -89.3% | [20] -48%
inactive: [7] 74.8% | [9] 40.5% | [13] 76.5% | [14] 16.7% | [15] 15.4%

S=c1ssnc1-c1cc2ccccc2o1
inactive: [1] 97.5% | [2] 55.7% | [3] 79.8% | [4] 91.2% | [5] 85.6% | [6] 78.8% | [7] 75.1% | [8] 102% | [9] 94.5% | [10] 52.4% | [11] 71.1% | [12] 56.6% | [13] 80.8% | [14] 82% | [15] 91.5% | [16] 14.9% | [17] 68.7% | [18] 86.6% | [19] 60.5% | [20] 93.2%

C=C(C)[C@@H]1CC[C@]2(C(=O)O)CC[C@]3(C)[C@H](CC[C@@H]4[C@@]5(C)C[C@@H](CC#Cc6ccccc6C)C(=O)C(C)(C)[C@@H]5CC[C@]43C)[C@@H]12
inactive: [1] 34.4% | [2] 14% | [3] 61.1% | [4] 48.2% | [5] 51.8% | [6] 48.4% | [7] 33.1% | [8] 36% | [9] 39.9% | [10] 40.6% | [11] 20.9% | [12] 22.3% | [13] 58.1% | [14] 40% | [15] 25.4% | [16] 31.4% | [17] 28.2% | [18] 41.4% | [19] 43.6% | [20] 42.9%

c1ccc2c3c([nH]c2c1)C(c1ccc(C2NCCc4c2[nH]c2ccccc42)cc1)NCC3 (stereo not given)
inactive: [5] 33.9% | [16] 16.8%
active: [1] -35.1% | [2] -57.6% | [3] -50.3% | [4] -56.2% | [6] -29.2% | [7] -72.2% | [8] -15.5% | [9] -41.7% | [10] -84.9% | [11] -65.8% | [12] -74.2% | [13] -11.4% | [14] 2.5% | [15] -92.6% | [17] -92.9% | [18] -69.9% | [19] -94.6% | [20] -52.8%

C=C(C)[C@@H]1CC[C@]2(C(=O)O)CC[C@]3(C)[C@H](CC[C@@H]4[C@@]5(C)C[C@@H](CC#Cc6ccc(Cl)cc6)C(=O)C(C)(C)[C@@H]5CC[C@]43C)[C@@H]12
inactive: [1] 39.4% | [2] 28.8% | [3] 21.2% | [5] 62.4% | [6] 74.1% | [7] 41.3% | [8] 57% | [9] 75.6% | [11] 45.5% | [12] 30.1% | [13] 70% | [14] 54% | [15] 28.1% | [16] 25.9% | [17] 51.8% | [19] 59.6%
active: [4] 6.05% | [10] 1.24% | [18] -20.2% | [20] -23.1%

NC(N)=NC(N)=Nc1cc2ccccc2c2ccccc12
active: [2] 5.89% | [3] -8.45% | [10] -33.4%
inactive: [1] 56.3% | [4] 15.6% | [5] 36.3% | [6] 48% | [7] 53.3% | [8] 59.9% | [9] 74.4% | [11] 57.8% | [12] 12.6% | [13] 57.7% | [14] 35.8% | [15] 33.8% | [16] 24.4% | [17] 45.6% | [18] 43.6% | [19] 16.5% | [20] 55.9%

CCCCc1n(Cc2ccc3ccccc3n2)cc[n+]1Cc1ccc2ccccc2c1
inactive: [1] 25.1% | [6] 19.3% | [8] 14.3% | [11] 76.7% | [13] 15.7%
active: [2] 6.43% | [3] -22.2% | [4] -29.2% | [5] -14.3% | [7] 0.543% | [9] -32.7% | [10] -16.9% | [12] -8.3% | [14] 7.08% | [15] 5.73% | [16] 1.01% | [17] -94.3% | [18] -57.7% | [19] -26.5% | [20] 0.554%

O=c1[nH]c2ccccc2cc1-c1nc2ccc(Cl)cc2[nH]1
active: [7] -7.79%
inactive: [1] 38.2% | [2] 13.7% | [3] 61.7% | [4] 44.9% | [5] 63% | [6] 50.7% | [8] 49% | [9] 91.5% | [10] 40.8% | [11] 23.5% | [12] 53.1% | [13] 45.1% | [14] 75.5% | [15] 49.5% | [16] 26% | [17] 42.5% | [18] 43% | [19] 42.4% | [20] 72.4%
